Assay results reported in PubChem BioAssay AID1159580 (chemical genetic matrix, 2015).
Hit rate of the full screen: of about 5,500 compounds, about 2,000 (36%) were called active. Not shown: some 18% with an inconclusive outcome. Cut-off read from the data, not from the text of the source: active = normalized growth mostly below about 0.91 (no sharp cut-off); inconclusive = no clear call, values can overlap the other calls; inactive = mostly above about 0.92. The list shows a part of the results.

Assay: chemical genetic growth profiling, strain panel (AID 1159580);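 note: tested at 20 µM; growth read once vehicle control cultures reached saturation at 30 °C; 1 = growth at the plate median or of vehicle wells; lower values mean less growth of the strain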
Settings: growth OD

Measured: normalized growth

O=C1CN(/N=C\c2ccc([N+](=O)[O-])o2)C(=O)N1
active: S. cerevisiae deletion strains, locus YMR058W, strain fet3, hits give low values 0.898 | S. cerevisiae deletion strains, locus YNL250W, strain rad50, hits give low values 0.877
inactive: S. cerevisiae deletion strains, locus YJR075W, strain HOC1, hits give low values 0.986 | S. cerevisiae deletion strains, locus YKL009W, strain mrt4, hits give low values 0.967 | S. cerevisiae deletion strains, locus YKL068W, hits give low values 1 | S. cerevisiae deletion strains, locus YKL085W, strain MDH1 (second series), hits give low values 0.991 | S. cerevisiae deletion strains, locus YKL085W, strain MDH1, hits give low values 0.991 | S. cerevisiae deletion strains, locus YKL160W, strain elf1, hits give low values 0.985 | S. cerevisiae deletion strains, locus YKL190W, strain CNB1, hits give low values 0.996 | S. cerevisiae deletion strains, locus YKR001C, strain vps1, hits give low values 0.965 | S. cerevisiae deletion strains, locus YKR026C, strain gcn3, hits give low values 0.979 | S. cerevisiae deletion strains, locus YKR091W, strain srl3, hits give low values 0.979 | S. cerevisiae deletion strains, locus YLL001W, strain dnm1, hits give low values 1 | S. cerevisiae deletion strains, locus YLL026W, hits give low values 0.992 | S. cerevisiae deletion strains, locus YLL041C, strain sdh2, hits give low values 0.978 | S. cerevisiae deletion strains, locus YLR027C, strain aat2, hits give low values 0.975 | S. cerevisiae deletion strains, locus YLR039C, strain RIC1, hits give low values 0.983 | S. cerevisiae deletion strains, locus YLR058C, strain SHM2, hits give low values 1.01 | S. cerevisiae deletion strains, locus YLR102C, strain apc9, hits give low values 0.993 | S. cerevisiae deletion strains, locus YLR113W, strain HOG1, hits give low values 0.968 | S. cerevisiae deletion strains, locus YLR221C, strain rsa3, hits give low values 0.976 | S. cerevisiae deletion strains, locus YLR258W, strain gsy2, hits give low values 0.975 | S. cerevisiae deletion strains, locus YLR262C, strain YPT6 (second series), hits give low values 0.976 | S. cerevisiae deletion strains, locus YLR262C, strain YPT6, hits give low values 1.04 | S. cerevisiae deletion strains, locus YLR268W, strain sec22, hits give low values 0.996 | S. cerevisiae deletion strains, locus YLR320W, strain mms22, hits give low values 0.935 | S. cerevisiae deletion strains, locus YLR330W, strain CHS5, hits give low values 1 | S. cerevisiae deletion strains, locus YLR342W, strain FKS1 (second series), hits give low values 0.983 | S. cerevisiae deletion strains, locus YLR342W, strain FKS1, hits give low values 0.979 | S. cerevisiae deletion strains, locus YLR357W, strain rsc2, hits give low values 0.954 | S. cerevisiae deletion strains, locus YLR370C, strain arc18, hits give low values 0.985 | S. cerevisiae deletion strains, locus YLR371W, strain rom2, hits give low values 1.01 | S. cerevisiae deletion strains, locus YLR384C, strain iki3, hits give low values 0.986 | S. cerevisiae deletion strains, locus YLR418C, strain cdc73, hits give low values 0.885 | S. cerevisiae deletion strains, locus YML016C, strain PPZ1, hits give low values 0.998 | S. cerevisiae deletion strains, locus YML032C, strain rad52, hits give low values 0.929 | S. cerevisiae deletion strains, locus YML120C, strain ndi1, hits give low values 0.982 | S. cerevisiae deletion strains, locus YML124C, strain tub3, hits give low values 0.991 | S. cerevisiae deletion strains, locus YMR078C, strain ctf18, hits give low values 0.989 | S. cerevisiae deletion strains, locus YMR125W, strain sto1, hits give low values 0.943 | S. cerevisiae deletion strains, locus YMR129W, hits give low values 0.965 | S. cerevisiae deletion strains, locus YMR205C, strain PFK2, hits give low values 0.993 | S. cerevisiae deletion strains, locus YMR223W, strain ubp8, hits give low values 0.949 | S. cerevisiae deletion strains, locus YMR231W, strain pep5, hits give low values 0.985 | S. cerevisiae deletion strains, locus YMR263W, strain SAP30, hits give low values 0.977 | S. cerevisiae deletion strains, locus YMR307W, strain GAS1, hits give low values 0.973 | S. cerevisiae deletion strains, locus YNL067W, strain RPL9B, hits give low values 0.982 | S. cerevisiae deletion strains, locus YNL071W, strain lat1, hits give low values 0.959 | S. cerevisiae deletion strains, locus YNL128W, strain TEP1, hits give low values 0.974 | S. cerevisiae deletion strains, locus YNL153C, strain GIM3, hits give low values 0.966 | S. cerevisiae deletion strains, locus YNL183C, strain NPR1, hits give low values 0.879 | S. cerevisiae deletion strains, locus YNL209W, strain ssb2, hits give low values 0.975 | S. cerevisiae deletion strains, locus YNL233W, strain BNI4, hits give low values 0.995 | S. cerevisiae deletion strains, locus YNL248C, strain rpa49, hits give low values 0.923 | S. cerevisiae deletion strains, locus YNL271C, strain bni1, hits give low values 0.998 | S. cerevisiae deletion strains, locus YNL298W, strain CLA4, hits give low values 0.991 | S. cerevisiae deletion strains, locus YNL307C, strain MCK1, hits give low values 0.952 | S. cerevisiae deletion strains, locus YNL322C, strain KRE1 (second series), hits give low values 0.98 | S. cerevisiae deletion strains, locus YNL322C, strain KRE1, hits give low values 1.01 | S. cerevisiae deletion strains, locus YNR049C, strain mso1, hits give low values 0.984 | S. cerevisiae deletion strains, locus YNR052C, strain pop2, hits give low values 0.998 | S. cerevisiae deletion strains, locus YOL006C, strain TOP1, hits give low values 1.03 | S. cerevisiae deletion strains, locus YOL012C, strain htz1 0.88 | S. cerevisiae deletion strains, locus YOL147C, strain pex11, hits give low values 0.999 | S. cerevisiae deletion strains, locus YOR001W, strain rrp6, hits give low values 0.977 | S. cerevisiae deletion strains, locus YOR061W, strain CKA2, hits give low values 0.998 | S. cerevisiae deletion strains, locus YOR069W, strain VPS5, hits give low values 0.999 | S. cerevisiae deletion strains, locus YOR070C, strain gyp1, hits give low values 0.98 | S. cerevisiae deletion strains, locus YOR080W, strain dia2, hits give low values 0.983 | S. cerevisiae deletion strains, locus YOR083W, strain WHI5, hits give low values 1 | S. cerevisiae deletion strains, locus YOR106W, strain vam3, hits give low values 0.969 | S. cerevisiae deletion strains, locus YOR136W, strain idh2, hits give low values 0.983 | S. cerevisiae deletion strains, locus YOR144C, strain elg1, hits give low values 1.02 | S. cerevisiae deletion strains, locus YOR184W, strain ser1, hits give low values 0.932 | S. cerevisiae deletion strains, locus YOR231W, strain MKK1, hits give low values 0.889 | S. cerevisiae deletion strains, locus YOR265W, strain rbl2, hits give low values 0.979 | S. cerevisiae deletion strains, locus YOR270C, strain vph1, hits give low values 0.874 | S. cerevisiae deletion strains, locus YOR290C, strain snf2, hits give low values 0.961 | S. cerevisiae deletion strains, locus YOR316C, strain cot1, hits give low values 0.999 | S. cerevisiae deletion strains, locus YPL051W, strain arl3, hits give low values 0.979 | S. cerevisiae deletion strains, locus YPL055C, strain LGE1, hits give low values 0.97 | S. cerevisiae deletion strains, locus YPL078C, strain atp4, hits give low values 0.956 | S. cerevisiae deletion strains, locus YPL106C, strain sse1, hits give low values 0.964 | S. cerevisiae deletion strains, locus YPL240C, strain hsp82, hits give low values 0.974 | S. cerevisiae deletion strains, locus YPL241C, strain CIN2, hits give low values 0.996 | S. cerevisiae deletion strains, locus YPL256C, strain CLN2, hits give low values 0.956 | S. cerevisiae deletion strains, locus YPR119W, strain clb2, hits give low values 1 | S. cerevisiae deletion strains, locus YPR141C, strain kar3, hits give low values 1.01 | S. cerevisiae deletion strains, locus YPR163C, strain tif3, hits give low values 1 | S. cerevisiae deletion strains, locus YPR167C, strain met16, hits give low values 1 | S. cerevisiae deletion strains, strain wtn01, hits give low values 0.99 | S. cerevisiae strains, strain wild type, hits give low values 0.997
